Here are results for 51 compounds from PubChem BioAssay AID1347416 (National Center for Advancing Translational Sciences (NCATS), 2020).

In all, about 4,100 compounds went through this assay and about 1,600 (39%) were called active. About 25% were inconclusive and are not listed. The call rests on the fitted dose curve; in most records, active means well fitted inhibition curve with a large enough effect; inconclusive means small, poorly fitted or top-dose-only effect; inactive means no such curve, though single readings can be large or run the other way. The list shows a part of the results.
Potency means the concentration at half of the fitted maximal effect.

The nature of this test: qHTS Validation assay for Inhibitors of Plasmodium falciparum Dd2 growth in vitro. Further: nearly all actives have a fitted effect of over 70% in size. To be noted: P. falciparum Dd2 in RBCs, SYBR Green growth, 72 h; series mostly up to 28.7 µM. In outline:
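P. falciparum Dd2-infected red blood cells (2.5% hematocrit, 0.3% parasitemia) grown 72 h at 37 °C under 5% O2 with compounds in a titration, 29 uM to 0.5 nM final. Growth read as SYBR Green-1 fluorescence after ~16 h lysis; artesunate 300 nM as positive control.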
Consider `CCc1c(C)c2ccc3c(c2oc1=O)CN(Cc1ccccc1)CO3`, for which the Potency is 2.11 µM (active).
As for `O=C(O)CC1(CC(=O)N2CCN3C(=O)N(Cc4ccccc4)C(=O)[C@H]3C2)CCCC1`, the Potency entry is “inactive”.
In the case of `COc1ccc(C(=O)c2nccc3cc(OC)c(OC)cc23)cc1OC`, the Potency result is “inactive”.
With `CCCc1cc(=O)oc2cc(C)cc(OC(C)C(=O)NCC(O)c3ccccc3)c12` (stereo unspecified) the figure was 0.842 µM (active); with `CCCCn1c2ccccc2c2nnc(SCC(=O)Nc3ccc(NC(C)=O)cc3)nc21`, “inactive”; with `NC1CC(c2cc(N3CCCN(C(=O)c4ccoc4)CC3)ncn2)C1` (stereo unspecified), “inactive”.
To `CCOC(=O)c1c(S(=O)(=O)N2CCCC(C(=O)N3CCN(c4cccc(C)c4C)CC3)C2)c(C)n(C)c1C` (stereo unspecified) belongs 1.06 µM (active); to `c1csc(-c2cn3ccc4ccccc4c3n2)c1`, “inactive”; to `COc1cc(C(=O)OCC(=O)N2CCCCC2C)cc(NC(=O)c2cccs2)c1OC` (stereo unspecified), 0.473 µM (active).
For the compound `COc1ccc(CC(=O)N2CCC(Oc3ncccc3C(=O)N3CCCCC3)C2)cc1` (stereo unspecified), the Potency is 9.44 µM (active).
Turning to `O=C1CC(c2ccccc2)N(S(=O)(=O)c2cccc(F)c2)CCCCCN1` (stereo unspecified), the Potency result is “inactive”.
With `Cc1ccc(-c2cc3c(=O)n(CCNC(=O)c4cccnc4)ccn3n2)c(C)c1`, the Potency result was “inactive”.
For `O[C@@H]1CC(CNCc2cccc(Cl)c2)(COc2ccccc2)C[C@@H]1O` (stereo partly specified), the Potency is 3.85 µM (active).
In the case of `COc1ccc(-n2nc(C3CCN(Cc4ccc(C(F)(F)F)cc4)CC3)[nH]c2=O)cc1`, the Potency result was “inactive”.
As to `COc1cc(C2NC(=O)c3c(sc4c3CCN(C)C4)N2)cc(OC)c1OC` (stereo unspecified), the Potency result is “inactive”.
Regarding `CC(C)(C)c1ccc(-c2cc(C[C@H]3CNCC[C@H]3CC(=O)N3CCN(c4ccccn4)CC3)no2)cc1`, the Potency is 15 µM (active).
For the compound `O=C(NC1C[C@H]2CC[C@@H](C1)N2C(=O)c1ccco1)c1ccncc1` (stereo partly specified), the Potency result was “inactive”.
With `O=C(NCCc1c[nH]c2ccccc12)[C@@H]1C[C@H]2C(=O)NCCCCCCN(C(=O)c3ccco3)[C@H]2C1` the figure was 10.6 µM (active); with `CCCc1noc(-c2ccn3c(CNC(=O)C(C)Oc4ccccc4)nnc3c2)n1` (stereo unspecified), “inactive”.
As for `COc1cccc(NC(=O)c2ccc(NCCCN3CCC(C)CC3)c([N+](=O)[O-])c2)c1`, the Potency was 7.5 µM (active).
As to `Fc1ccccc1Cn1nnc2c(-n3ccnc3)ncnc21`, the Potency result was “inactive”.
`N[C@@H]1CN(c2ncccn2)C[C@H]1CO`: the Potency result was “inactive”.
Regarding `COc1ccc(NC(=O)Cn2cccc2-c2nc(-c3ccc(OC)c(F)c3)no2)cc1`, the Potency was 4.73 µM (active).
With `COc1ccc(C)cc1N(C(=O)COc1cccc(F)c1)c1nc2ccccc2s1`, the Potency is 5.96 µM (active).
For `Cc1nn(C)c2nc(-c3ccccn3)nc(N3CCC4(CC3)COC(=O)O4)c12`, the Potency entry was “inactive”.
Regarding `CN1C(=O)[C@H]2CN(Cc3ccc(C#N)cc3)C[C@H]2C1=O`, the Potency result was “inactive”.
In the case of `CCCCOCc1cc(CN2CCN(c3cccc(Cl)c3)CC2)c(O)c2ncccc12`, the Potency is 6.68 µM (active).
Consider `CCOc1ccccc1CN1CCC2(CCN(C(=O)OC)CC2)Oc2ccccc21`, for which the Potency result is “inactive”.
As for `C=CCCC(=O)Nc1nc(C)c(-c2csc(Nc3ccc(Cl)cc3)n2)s1`, the Potency result is “inactive”.
For `COc1ccc(/C=C/C(=O)NCCc2ccc(OC)c(OC)c2)cc1`, the Potency result is “inactive”.
Take `Oc1ccc(-c2ccccc2)cc1CN1CCCCCC1`: the Potency was 0.266 µM (active).
As for `Cc1ccc(S(=O)(=O)N[C@@H]2CN(C)C[C@H]2CN(C)C)cc1F`, the Potency was 15 µM (active).
Turning to `O=C(CCC1CCCN(Cc2cccn2-c2cccnc2)C1)Nc1ccccc1F` (stereo unspecified), the Potency is 6.68 µM (active).
As to `COc1ccc(C2C=C(c3ccc(F)cc3)Nc3nc(-c4ccc(Cl)cc4)nn32)cc1` (stereo unspecified), the Potency was 0.75 µM (active).
With `O=C(Nc1ccc(S(=O)(=O)NC2=NCCCCC2)cc1)c1ccco1` the entry was “inactive”; with `O=C(Cn1ccc2cc(S(=O)(=O)N3CCCCCC3)ccc21)NCCc1ccc(Cl)cc1`, “inactive”.
With `COc1cc(C(=O)NC2CCCc3c2[nH]c2c(Cl)cccc32)cc(OC)c1OC` (stereo unspecified) the figure was 2.11 µM (active).
Regarding `Nc1ccc(NC(=O)c2cccc(C(=O)Nc3ccc(N)cc3Cl)c2)c(Cl)c1`, the Potency entry was “inactive”.
For `CCCCN(CC)CCCNC(=O)c1ccc2c(c1)N(Cc1ccc(C)cc1)C(=O)c1ccccc1S2`, the Potency is 1.88 µM (active).
Take `COc1ccc2cc1Nc1ccc(cc1)C[C@H](NCc1ccc(C)o1)C(=O)N(C)[C@@H](C(=O)NCc1ccccc1)C2`: the Potency is 5.31 µM (active).
For `CCOC(=O)C1CCN(C(=O)c2cc3c(n2C)CCN(Cc2ccccc2)C3)CC1`, the Potency is 10.6 µM (active).
As for `COc1ccc(S(=O)(=O)N2CCC3(CC2)OCCN3S(=O)(=O)c2c(C)cc(C)cc2C)cc1`, the Potency was 2.66 µM (active).
To `Cc1nnc([C@@H]2CC(F)(F)CN2C(=O)c2ccoc2C)o1` belongs “inactive”; to `CN1CCN(c2nc(Nc3ccc(O)cc3)nc3ccccc23)CC1`, 4.22 µM (active).
With `Cc1ccc2c(n1)N(C)[C@H](CO)CCN(Cc1ccc(C(F)(F)F)cc1)C2` the figure was 15.3 µM (active); with `COC(=O)[C@H]1[C@H]2C[C@@H]3c4[nH]c5cc(OC)ccc5c4CCN3C[C@H]2C[C@@H](OC(=O)/C=C/c2cc(OC)c(OC)c(OC)c2)[C@@H]1OC`, 5.31 µM (active).
To `CCn1ncc(Br)c1C(=O)Nc1sc2c(c1C(N)=O)CCC2` belongs “inactive”; to `Cc1cc(NC(=O)CSc2ccc3nnc(-c4cccc(F)c4)n3n2)no1`, 5.96 µM (active).
For `CCN(CC)c1ccc2oc(=O)c(C)nc2c1`, the Potency is 6.68 µM (active).
With `COc1ccc(OC)c(C2CCN(c3ncncn3)C2)c1` (stereo unspecified) the entry was “inactive”; with `Cc1noc(C)c1-c1cc2cc(CN(C)C)oc2c(Nc2cccnc2)n1`, 12.2 µM (active).
